The values below come from ChEMBL document CHEMBL3988442, “University of Dundee, Small-Polar-MMV Screening Library” (2021).

What all share (set-up): scale not given: direction of the effect not stated beside the values
Assay [1] has as its target Protein translocase subunit SecA (Escherichia coli (strain K12)) (UniProt P10408). In words: Assay to Identify E. coli SecA ATPase Inhibitors. The assay is classed as functional. The conditions noted are these: 30 µM.
The target of assay [2] is T1, Ubiquitin-activating enzyme e1, putative (Leishmania donovani (strain BPK282A1)) (UniProt E9BSI1).
T1 sequence (whole entry): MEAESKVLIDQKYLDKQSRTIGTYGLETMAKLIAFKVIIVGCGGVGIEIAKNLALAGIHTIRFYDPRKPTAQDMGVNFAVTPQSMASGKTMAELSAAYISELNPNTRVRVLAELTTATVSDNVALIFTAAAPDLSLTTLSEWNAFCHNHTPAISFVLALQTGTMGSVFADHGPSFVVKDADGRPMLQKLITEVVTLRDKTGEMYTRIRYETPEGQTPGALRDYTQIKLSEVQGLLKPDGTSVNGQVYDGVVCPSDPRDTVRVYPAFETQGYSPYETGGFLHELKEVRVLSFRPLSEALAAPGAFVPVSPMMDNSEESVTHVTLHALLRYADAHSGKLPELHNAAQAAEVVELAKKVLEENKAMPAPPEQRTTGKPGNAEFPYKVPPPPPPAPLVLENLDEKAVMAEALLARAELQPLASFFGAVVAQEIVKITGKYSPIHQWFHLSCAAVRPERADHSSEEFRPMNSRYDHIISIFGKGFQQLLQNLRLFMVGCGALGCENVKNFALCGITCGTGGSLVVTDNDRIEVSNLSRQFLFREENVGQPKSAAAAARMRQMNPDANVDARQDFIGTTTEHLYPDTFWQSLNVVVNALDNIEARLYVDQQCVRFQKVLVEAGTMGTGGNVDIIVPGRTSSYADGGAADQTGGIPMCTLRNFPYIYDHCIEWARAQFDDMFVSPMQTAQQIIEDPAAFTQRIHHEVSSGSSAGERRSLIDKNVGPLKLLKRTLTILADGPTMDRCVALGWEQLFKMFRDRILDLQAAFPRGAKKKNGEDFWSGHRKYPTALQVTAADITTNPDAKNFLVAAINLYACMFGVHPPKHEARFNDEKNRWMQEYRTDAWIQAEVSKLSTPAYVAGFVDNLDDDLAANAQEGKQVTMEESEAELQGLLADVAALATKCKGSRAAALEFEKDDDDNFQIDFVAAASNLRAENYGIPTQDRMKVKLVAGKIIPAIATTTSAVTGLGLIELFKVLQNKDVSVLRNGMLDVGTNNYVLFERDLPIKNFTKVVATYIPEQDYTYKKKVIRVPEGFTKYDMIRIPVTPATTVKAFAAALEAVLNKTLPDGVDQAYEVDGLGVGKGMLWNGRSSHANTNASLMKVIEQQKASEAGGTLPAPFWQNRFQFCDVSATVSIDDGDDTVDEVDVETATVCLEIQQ
The assay is described as follows: Leishmania donovani Ubiquitin Activating Enzyme (LdE1). The conditions noted are these: 30 µM. In kind it is functional.

Assay [3] has as its target AMP-activated protein kinase, AMPK (Homo sapiens) (UniProt P54646+O43741+P54619+Q9UGJ0+Q9Y478+Q13131+Q9UGI9). In words: AMP-dependent Kinase enzyme assay. An in vitro enzyme assay that detects ADP turnover that is directly proportional to AMPK activity. This uses naive AMPK that is activated during the assay with MK-8722. In kind it is functional. The conditions noted are these: 30 µM.

Assay [4] addresses Sialic acid-binding Ig-like lectin 9 (Homo sapiens) (UniProt Q9Y336). The assay is described as follows: Hs-Siglec9 ALPHAscreen SOP 20170721. The conditions noted are these: 10 µM. On the technique in general: Bead proximity is the source of the signal in Alpha formats.
For another assay, the system named is Trypanosoma cruzi. In words: Trypanosoma cruzi phosphomannomutase and mannose-1-phosphate guanylyltransferase assay. In kind it is functional. The settings on record: 10 µM.
Assay [5] concerns the target T2, Arginase-2, mitochondrial (Homo sapiens) (UniProt P78540).
T2 sequence (whole entry): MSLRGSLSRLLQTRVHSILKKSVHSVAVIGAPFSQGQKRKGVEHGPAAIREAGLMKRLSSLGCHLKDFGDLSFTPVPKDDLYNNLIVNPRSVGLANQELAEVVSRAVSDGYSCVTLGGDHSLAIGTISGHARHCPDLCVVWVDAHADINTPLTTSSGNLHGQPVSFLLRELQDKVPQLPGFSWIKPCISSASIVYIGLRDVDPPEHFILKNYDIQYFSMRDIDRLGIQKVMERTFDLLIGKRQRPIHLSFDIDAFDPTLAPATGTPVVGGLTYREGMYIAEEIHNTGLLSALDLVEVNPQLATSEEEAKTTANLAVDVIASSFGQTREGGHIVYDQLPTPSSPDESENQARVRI
In words: in vitro enzyme assay to detect the production of urea directly proportional to the activity of Arginase II. Further: in the data most compounds retested in dose-response had high values. In kind it is functional. The conditions noted are these: 33.3 µM.

Assay [6] concerns the target T3, Proteasome subunit beta (Trypanosoma cruzi) (UniProt O96673).
T3 sequence (whole entry): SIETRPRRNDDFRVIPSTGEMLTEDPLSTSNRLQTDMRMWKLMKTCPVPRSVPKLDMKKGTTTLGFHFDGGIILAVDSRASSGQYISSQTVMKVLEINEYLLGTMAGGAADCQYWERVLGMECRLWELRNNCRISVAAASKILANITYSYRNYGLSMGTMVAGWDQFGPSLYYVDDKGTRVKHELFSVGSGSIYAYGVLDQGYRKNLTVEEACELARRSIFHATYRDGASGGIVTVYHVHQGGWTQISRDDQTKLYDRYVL
The assay is described as follows: Trypanosoma cruzi proteasome chymotrypsin-like activity (TcProtChymo) assay. Further: in the data most compounds retested in dose-response had high values. The assay is classed as functional. The settings on record: 9.37 µM.

For the next assay, the species on record is Homo sapiens. In words: To identify inhibition of the IFN signalling (Jak-Stat) pathway via expression of an eGFP reporter gene under the control of an IFN-stimulated response element (ISRE) containing MxA promoter. In kind it is functional. The settings on record: 30 µM.
Assay [7] deals with T4, Tyrosyl-tRNA synthetase, putative (Trypanosoma cruzi (strain CL Brener)) (UniProt Q4DSP6).
T4 sequence (whole entry): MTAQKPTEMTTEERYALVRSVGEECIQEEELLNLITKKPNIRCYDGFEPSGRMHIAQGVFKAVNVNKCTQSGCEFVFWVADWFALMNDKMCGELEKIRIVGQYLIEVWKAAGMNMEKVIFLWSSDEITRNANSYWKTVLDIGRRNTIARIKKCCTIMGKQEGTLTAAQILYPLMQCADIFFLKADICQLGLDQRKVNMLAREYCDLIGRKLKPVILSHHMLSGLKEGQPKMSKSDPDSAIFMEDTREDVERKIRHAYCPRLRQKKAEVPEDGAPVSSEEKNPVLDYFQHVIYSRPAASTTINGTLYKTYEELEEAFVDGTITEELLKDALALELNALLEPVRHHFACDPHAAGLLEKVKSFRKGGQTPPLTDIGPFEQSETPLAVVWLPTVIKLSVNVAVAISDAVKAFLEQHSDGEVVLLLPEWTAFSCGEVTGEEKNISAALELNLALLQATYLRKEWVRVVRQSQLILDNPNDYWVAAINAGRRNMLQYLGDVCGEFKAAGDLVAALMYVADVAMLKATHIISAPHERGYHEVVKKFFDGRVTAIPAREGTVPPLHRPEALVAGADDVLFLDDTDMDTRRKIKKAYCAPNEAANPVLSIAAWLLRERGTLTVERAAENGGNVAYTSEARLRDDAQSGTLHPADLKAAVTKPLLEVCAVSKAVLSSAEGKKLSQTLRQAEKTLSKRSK
The assay is described as follows: Trypanosoma cruzi tyrosyl tRNA synthetase (TcYRS) _High Tyrosine SOP. Further: in the data most compounds retested in dose-response had high values. The settings on record: 30 µM. In kind it is functional.

Assay [8] concerns the target T4, Tyrosyl-tRNA synthetase, putative (Trypanosoma cruzi (strain CL Brener)). In words: Trypanosoma cruzi tyrosyl tRNA synthetase (TcYRS) SOP. In kind it is functional. The settings on record: 30 µM.
Assay [9] addresses Chromo domain-containing protein 1 (Saccharomyces cerevisiae (strain ATCC 204508 / S288c) (Baker's yeast)) (UniProt P32657). The assay is described as follows: ScCHD-1 Enzyme Inhibition Assay. Further: in the data most compounds retested in dose-response had high values. In kind it is functional. The settings on record: 30 µM.

For some of these results: Results with a measured potency or affinity are listed apart.

Protein translocase subunit SecA (Escherichia coli (strain K12)), sequence (P10408 whole entry): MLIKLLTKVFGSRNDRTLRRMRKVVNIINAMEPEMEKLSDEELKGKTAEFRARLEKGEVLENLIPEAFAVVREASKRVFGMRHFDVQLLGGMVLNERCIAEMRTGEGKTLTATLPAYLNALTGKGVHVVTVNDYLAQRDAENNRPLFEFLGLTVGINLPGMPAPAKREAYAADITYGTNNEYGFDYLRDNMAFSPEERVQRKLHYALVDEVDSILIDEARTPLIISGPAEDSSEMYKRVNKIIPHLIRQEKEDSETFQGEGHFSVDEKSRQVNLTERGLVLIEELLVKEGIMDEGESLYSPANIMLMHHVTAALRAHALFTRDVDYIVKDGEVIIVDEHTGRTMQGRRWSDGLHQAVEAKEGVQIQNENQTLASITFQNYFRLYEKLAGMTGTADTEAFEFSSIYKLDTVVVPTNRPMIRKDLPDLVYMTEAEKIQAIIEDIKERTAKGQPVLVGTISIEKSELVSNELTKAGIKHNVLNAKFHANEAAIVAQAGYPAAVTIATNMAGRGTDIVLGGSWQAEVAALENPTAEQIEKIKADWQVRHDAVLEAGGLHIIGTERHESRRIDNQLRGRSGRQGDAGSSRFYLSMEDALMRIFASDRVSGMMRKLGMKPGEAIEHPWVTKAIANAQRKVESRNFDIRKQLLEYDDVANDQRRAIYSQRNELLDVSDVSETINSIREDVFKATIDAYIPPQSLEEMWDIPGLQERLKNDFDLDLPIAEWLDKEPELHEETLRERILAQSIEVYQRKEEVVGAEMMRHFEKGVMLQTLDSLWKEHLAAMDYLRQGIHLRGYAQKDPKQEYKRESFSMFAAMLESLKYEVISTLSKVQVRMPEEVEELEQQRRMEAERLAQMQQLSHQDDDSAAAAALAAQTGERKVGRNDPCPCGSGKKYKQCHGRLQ
Sialic acid-binding Ig-like lectin 9 (Homo sapiens), sequence (Q9Y336 whole entry): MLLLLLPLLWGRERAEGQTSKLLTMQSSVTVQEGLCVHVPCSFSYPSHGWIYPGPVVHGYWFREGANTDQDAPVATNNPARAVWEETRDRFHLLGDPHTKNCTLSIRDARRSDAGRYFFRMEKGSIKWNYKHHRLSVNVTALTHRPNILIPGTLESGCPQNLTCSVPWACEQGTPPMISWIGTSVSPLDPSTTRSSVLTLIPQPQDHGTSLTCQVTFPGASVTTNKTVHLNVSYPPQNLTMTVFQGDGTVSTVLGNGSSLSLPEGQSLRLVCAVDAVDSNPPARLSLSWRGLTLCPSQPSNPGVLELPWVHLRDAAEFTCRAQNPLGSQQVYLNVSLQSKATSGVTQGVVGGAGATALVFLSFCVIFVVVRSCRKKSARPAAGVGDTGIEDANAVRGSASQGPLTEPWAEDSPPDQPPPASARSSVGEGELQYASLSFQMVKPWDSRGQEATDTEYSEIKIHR
Chromo domain-containing protein 1 (Saccharomyces cerevisiae (strain ATCC 204508 / S288c) (Baker's yeast)), sequence (P32657 whole entry, the tested form may be a part): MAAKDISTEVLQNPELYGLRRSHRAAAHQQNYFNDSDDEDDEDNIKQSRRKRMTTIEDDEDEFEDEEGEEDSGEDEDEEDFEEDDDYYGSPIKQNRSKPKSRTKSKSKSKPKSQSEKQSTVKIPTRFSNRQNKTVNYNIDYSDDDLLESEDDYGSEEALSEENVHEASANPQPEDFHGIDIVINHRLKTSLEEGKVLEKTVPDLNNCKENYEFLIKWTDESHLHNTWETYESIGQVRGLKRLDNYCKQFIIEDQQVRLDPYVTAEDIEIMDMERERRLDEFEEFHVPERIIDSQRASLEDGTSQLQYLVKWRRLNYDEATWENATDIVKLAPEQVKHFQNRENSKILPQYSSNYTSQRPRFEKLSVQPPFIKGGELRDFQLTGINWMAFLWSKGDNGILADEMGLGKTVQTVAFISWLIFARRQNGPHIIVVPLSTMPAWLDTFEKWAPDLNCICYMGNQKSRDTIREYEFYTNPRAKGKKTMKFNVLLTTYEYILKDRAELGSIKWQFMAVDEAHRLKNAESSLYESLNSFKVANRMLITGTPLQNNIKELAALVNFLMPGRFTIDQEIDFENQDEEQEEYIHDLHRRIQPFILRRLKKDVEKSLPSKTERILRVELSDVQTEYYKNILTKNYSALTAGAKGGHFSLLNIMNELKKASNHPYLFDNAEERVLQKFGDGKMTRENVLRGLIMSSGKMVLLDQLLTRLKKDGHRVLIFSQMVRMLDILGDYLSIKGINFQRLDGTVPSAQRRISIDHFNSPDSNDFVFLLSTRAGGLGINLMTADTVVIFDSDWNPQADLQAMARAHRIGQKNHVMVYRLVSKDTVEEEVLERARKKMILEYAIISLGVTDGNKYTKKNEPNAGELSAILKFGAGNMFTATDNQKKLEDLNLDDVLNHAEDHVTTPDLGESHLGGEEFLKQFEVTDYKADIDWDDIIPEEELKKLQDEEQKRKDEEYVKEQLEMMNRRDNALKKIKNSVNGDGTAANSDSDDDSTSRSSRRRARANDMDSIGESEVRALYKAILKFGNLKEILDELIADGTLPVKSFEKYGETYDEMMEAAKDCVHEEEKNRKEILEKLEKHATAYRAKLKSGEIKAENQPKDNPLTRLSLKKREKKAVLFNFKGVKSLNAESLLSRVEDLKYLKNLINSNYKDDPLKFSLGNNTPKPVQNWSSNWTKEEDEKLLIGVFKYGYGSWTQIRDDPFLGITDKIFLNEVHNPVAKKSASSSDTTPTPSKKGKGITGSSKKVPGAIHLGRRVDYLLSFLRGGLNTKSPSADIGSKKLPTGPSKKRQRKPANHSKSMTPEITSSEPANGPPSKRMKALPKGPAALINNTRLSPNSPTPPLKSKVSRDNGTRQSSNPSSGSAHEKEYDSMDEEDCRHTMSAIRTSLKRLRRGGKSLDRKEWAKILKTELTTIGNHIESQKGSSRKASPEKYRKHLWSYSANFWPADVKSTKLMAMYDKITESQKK

As for `Cc1cc(C)c2cc(CNCC3CCCO3)c3nn(C)c(=O)n3c2c1` (stereo not drawn), the Percent Effect in assay [1] was -1.56%; in [2], 9.46%; in [3] it was 5.25%; in assay [4] it was 0.0533%; with Trypanosoma cruzi, 2.17%; in assay [5], -1.62%. Further, the Percent Effect in assay [6] is 7.96%; in the assay filed under Homo sapiens it was 27%; in assay [7] it was 2.15%; in [8], 9.09%; in [9], -28.2%.
With `CCc1nc(CN(C)C2CCN(Cc3ccc(C#N)cc3F)C2)no1` (stereo not drawn), the Percent Effect in assay [1] was -6.15%; in assay [2], 10.8%; in assay [3], -3.61%; in assay [4] it was -0.906%; with Trypanosoma cruzi, -6.7%; in assay [5], -6.01%. Moreover, the Percent Effect in assay [6] is 12.6%; in the assay filed under Homo sapiens, 20.8%; in assay [7], 7.39%; in assay [8] it was 1.24%; in assay [9], -7.82%.
As to `N#Cc1ccc(OCCNc2cccc(C(=O)N3CCOCC3)c2)cc1`, the Percent Effect is -3.6% in assay [1]; 15.6% in assay [2]; -1.62% in assay [3]; 14.6% in assay [4]; 6.98% in the assay on Trypanosoma cruzi; -8.28% in assay [5]. For the same compound, the Percent Effect in [6] amounted to 17.1%; in the assay listed under Homo sapiens it was 16.8%; in [7], 2.15%; in assay [8], 13.6%; in assay [9], 0.249%.
As for `COC(=O)c1cccc(OCCn2nc(-c3cccs3)oc2=O)c1`, the Percent Effect was -3.91% in assay [1]; -5.41% in assay [2]; -4.63% in [3]; 7.61% in assay [4]; -4.36% in the assay on Trypanosoma cruzi; -3.14% in [5]. The Percent Effect in assay [6] is 1.44%; in the assay filed under Homo sapiens, 22.8%; in assay [7], -16.8%; in assay [8] it was -6.1%; in assay [9], 3.23%.
For `CC1(C(=O)N2CCOCC2)CN(Cc2ccccc2F)CCO1` (stereo not drawn), the Percent Effect was -2.69% in assay [1]; 8% in [2]; 12% in assay [3]; 4.39% in [4]; -4.13% with Trypanosoma cruzi; 0.699% in [5]. The Percent Effect was -1.15% in assay [6]; 17% in the assay listed under Homo sapiens; 3.19% in assay [7]; 8.97% in assay [8]; -1.88% in [9].
For the compound `CN1CC(=O)N(c2cccc(F)c2)CC12CCNC2` (stereo not drawn), the Percent Effect in [1] was -5.9%; in assay [2], 0%; in assay [3] it was 3.44%; in assay [4], -2.82%; in the assay with Trypanosoma cruzi it was -3.03%; in [5], -4.78%. The Percent Effect was 10.7% in assay [6]; 12.5% in the assay listed under Homo sapiens; -1.08% in [7]; 5.13% in assay [8]; 1.85% in assay [9].
In the case of `Cn1cc(CN2CCCN(C(=O)c3ccc4c(c3)COC4)CC2)cn1`, the Percent Effect in [1] is -5.64%; in [2], 18.4%; in [3], -1.04%; in assay [4], 13.2%; in the assay with Trypanosoma cruzi it was -3.27%; in [5], -2.16%. Moreover, the Percent Effect was 12.6% in assay [6]; 8.45% in the assay filed under Homo sapiens; 7.39% in [7]; 11.1% in [8]; -0.916% in assay [9].
`CN(C)C(=O)CN(C)C(=O)c1cnc(Cc2ccc(F)cc2)s1`: the Percent Effect was -5.52% in [1]; 0% in assay [2]; -1.38% in assay [3]; -1.9% in assay [4]; -1.07% with Trypanosoma cruzi; 3.12% in assay [5]. The Percent Effect was 17.8% in assay [6]; -4.01% in the assay listed under Homo sapiens; 0.546% in assay [7]; 8.64% in assay [8]; -7.08% in assay [9].
